Experimental data reported in PubChem BioAssay AID1159580 (chemical genetic matrix, 2015).
The campaign covered roughly 5,500 compounds. About 2,000 (36%) were called active. Another 18% or so got no clear call; they are omitted. Cut-off read from the data, not from the text of the source: active = normalized growth mostly below about 0.91 (no sharp cut-off); inconclusive = no clear call, values can overlap the other calls; inactive = mostly above about 0.92. The list shows a part of the results.

Assay: chemical genetic growth profiling, strain panel (AID 1159580);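 note: tested at 20 µM; growth read once vehicle control cultures reached saturation at 30 °C; 1 = growth at the plate median or of vehicle wells; lower values mean less growth of the strain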
Conditions: growth OD

Measured: normalized growth

COc1cnc(NS(=O)(=O)c2ccc(N)cc2)nc1
inactive: S. cerevisiae deletion strains, locus YJR075W, strain HOC1, stronger effect = lower value 0.978 | S. cerevisiae deletion strains, locus YKL009W, strain mrt4, stronger effect = lower value 0.994 | S. cerevisiae deletion strains, locus YKL068W, stronger effect = lower value 0.983 | S. cerevisiae deletion strains, locus YKL085W, strain MDH1 (second series), stronger effect = lower value 0.971 | S. cerevisiae deletion strains, locus YKL085W, strain MDH1, stronger effect = lower value 0.971 | S. cerevisiae deletion strains, locus YKL160W, strain elf1, stronger effect = lower value 0.999 | S. cerevisiae deletion strains, locus YKL190W, strain CNB1, stronger effect = lower value 0.979 | S. cerevisiae deletion strains, locus YKR001C, strain vps1, stronger effect = lower value 0.964 | S. cerevisiae deletion strains, locus YKR026C, strain gcn3, stronger effect = lower value 1 | S. cerevisiae deletion strains, locus YKR091W, strain srl3, stronger effect = lower value 0.998 | S. cerevisiae deletion strains, locus YLL001W, strain dnm1, stronger effect = lower value 0.966 | S. cerevisiae deletion strains, locus YLL026W, stronger effect = lower value 1 | S. cerevisiae deletion strains, locus YLL041C, strain sdh2, stronger effect = lower value 0.997 | S. cerevisiae deletion strains, locus YLR027C, strain aat2, stronger effect = lower value 1.01 | S. cerevisiae deletion strains, locus YLR039C, strain RIC1, stronger effect = lower value 0.969 | S. cerevisiae deletion strains, locus YLR058C, strain SHM2, stronger effect = lower value 0.976 | S. cerevisiae deletion strains, locus YLR102C, strain apc9, stronger effect = lower value 0.973 | S. cerevisiae deletion strains, locus YLR113W, strain HOG1, stronger effect = lower value 0.989 | S. cerevisiae deletion strains, locus YLR221C, strain rsa3, stronger effect = lower value 0.988 | S. cerevisiae deletion strains, locus YLR258W, strain gsy2, stronger effect = lower value 0.99 | S. cerevisiae deletion strains, locus YLR262C, strain YPT6 (second series), stronger effect = lower value 1.02 | S. cerevisiae deletion strains, locus YLR262C, strain YPT6, stronger effect = lower value 0.96 | S. cerevisiae deletion strains, locus YLR268W, strain sec22, stronger effect = lower value 0.888 | S. cerevisiae deletion strains, locus YLR320W, strain mms22, stronger effect = lower value 0.965 | S. cerevisiae deletion strains, locus YLR330W, strain CHS5, stronger effect = lower value 0.994 | S. cerevisiae deletion strains, locus YLR342W, strain FKS1 (second series), stronger effect = lower value 1.03 | S. cerevisiae deletion strains, locus YLR342W, strain FKS1, stronger effect = lower value 1.01 | S. cerevisiae deletion strains, locus YLR357W, strain rsc2, stronger effect = lower value 0.945 | S. cerevisiae deletion strains, locus YLR370C, strain arc18, stronger effect = lower value 1 | S. cerevisiae deletion strains, locus YLR371W, strain rom2, stronger effect = lower value 0.97 | S. cerevisiae deletion strains, locus YLR384C, strain iki3, stronger effect = lower value 1 | S. cerevisiae deletion strains, locus YLR418C, strain cdc73, stronger effect = lower value 0.99 | S. cerevisiae deletion strains, locus YML016C, strain PPZ1, stronger effect = lower value 0.993 | S. cerevisiae deletion strains, locus YML032C, strain rad52, stronger effect = lower value 0.97 | S. cerevisiae deletion strains, locus YML120C, strain ndi1, stronger effect = lower value 1.02 | S. cerevisiae deletion strains, locus YML124C, strain tub3, stronger effect = lower value 0.979 | S. cerevisiae deletion strains, locus YMR058W, strain fet3, stronger effect = lower value 1 | S. cerevisiae deletion strains, locus YMR078C, strain ctf18, stronger effect = lower value 0.976 | S. cerevisiae deletion strains, locus YMR125W, strain sto1, stronger effect = lower value 0.991 | S. cerevisiae deletion strains, locus YMR129W, stronger effect = lower value 0.985 | S. cerevisiae deletion strains, locus YMR205C, strain PFK2, stronger effect = lower value 0.998 | S. cerevisiae deletion strains, locus YMR223W, strain ubp8, stronger effect = lower value 0.979 | S. cerevisiae deletion strains, locus YMR231W, strain pep5, stronger effect = lower value 0.998 | S. cerevisiae deletion strains, locus YMR307W, strain GAS1, stronger effect = lower value 1.03 | S. cerevisiae deletion strains, locus YNL067W, strain RPL9B, stronger effect = lower value 0.982 | S. cerevisiae deletion strains, locus YNL071W, strain lat1, stronger effect = lower value 1.01 | S. cerevisiae deletion strains, locus YNL183C, strain NPR1, stronger effect = lower value 0.933 | S. cerevisiae deletion strains, locus YNL209W, strain ssb2, stronger effect = lower value 0.997 | S. cerevisiae deletion strains, locus YNL233W, strain BNI4, stronger effect = lower value 1 | S. cerevisiae deletion strains, locus YNL248C, strain rpa49, stronger effect = lower value 0.982 | S. cerevisiae deletion strains, locus YNL250W, strain rad50, stronger effect = lower value 0.982 | S. cerevisiae deletion strains, locus YNL271C, strain bni1, stronger effect = lower value 0.979 | S. cerevisiae deletion strains, locus YNL298W, strain CLA4, stronger effect = lower value 0.965 | S. cerevisiae deletion strains, locus YNL307C, strain MCK1, stronger effect = lower value 0.981 | S. cerevisiae deletion strains, locus YNL322C, strain KRE1 (second series), stronger effect = lower value 0.986 | S. cerevisiae deletion strains, locus YNR049C, strain mso1, stronger effect = lower value 1 | S. cerevisiae deletion strains, locus YNR052C, strain pop2, stronger effect = lower value 0.977 | S. cerevisiae deletion strains, locus YOL006C, strain TOP1, stronger effect = lower value 0.945 | S. cerevisiae deletion strains, locus YOL012C, strain htz1 0.813 | S. cerevisiae deletion strains, locus YOL147C, strain pex11, stronger effect = lower value 0.985 | S. cerevisiae deletion strains, locus YOR001W, strain rrp6, stronger effect = lower value 0.99 | S. cerevisiae deletion strains, locus YOR061W, strain CKA2, stronger effect = lower value 0.962 | S. cerevisiae deletion strains, locus YOR069W, strain VPS5, stronger effect = lower value 0.993 | S. cerevisiae deletion strains, locus YOR070C, strain gyp1, stronger effect = lower value 1.01 | S. cerevisiae deletion strains, locus YOR080W, strain dia2, stronger effect = lower value 0.98 | S. cerevisiae deletion strains, locus YOR083W, strain WHI5, stronger effect = lower value 0.943 | S. cerevisiae deletion strains, locus YOR106W, strain vam3, stronger effect = lower value 0.986 | S. cerevisiae deletion strains, locus YOR136W, strain idh2, stronger effect = lower value 0.987 | S. cerevisiae deletion strains, locus YOR144C, strain elg1, stronger effect = lower value 0.976 | S. cerevisiae deletion strains, locus YOR184W, strain ser1, stronger effect = lower value 0.985 | S. cerevisiae deletion strains, locus YOR231W, strain MKK1, stronger effect = lower value 0.99 | S. cerevisiae deletion strains, locus YOR265W, strain rbl2, stronger effect = lower value 1.02 | S. cerevisiae deletion strains, locus YOR270C, strain vph1, stronger effect = lower value 1.04 | S. cerevisiae deletion strains, locus YOR290C, strain snf2, stronger effect = lower value 0.984 | S. cerevisiae deletion strains, locus YOR316C, strain cot1, stronger effect = lower value 0.958 | S. cerevisiae deletion strains, locus YPL051W, strain arl3, stronger effect = lower value 0.999 | S. cerevisiae deletion strains, locus YPL055C, strain LGE1, stronger effect = lower value 0.949 | S. cerevisiae deletion strains, locus YPL078C, strain atp4, stronger effect = lower value 0.991 | S. cerevisiae deletion strains, locus YPL106C, strain sse1, stronger effect = lower value 0.952 | S. cerevisiae deletion strains, locus YPL240C, strain hsp82, stronger effect = lower value 1 | S. cerevisiae deletion strains, locus YPL256C, strain CLN2, stronger effect = lower value 0.99 | S. cerevisiae deletion strains, locus YPR119W, strain clb2, stronger effect = lower value 0.985 | S. cerevisiae deletion strains, locus YPR141C, strain kar3, stronger effect = lower value 0.96 | S. cerevisiae deletion strains, locus YPR163C, strain tif3, stronger effect = lower value 0.991 | S. cerevisiae deletion strains, locus YPR167C, strain met16, stronger effect = lower value 0.983 | S. cerevisiae deletion strains, strain wtn01, stronger effect = lower value 0.989 | S. cerevisiae strains, strain wild type, stronger effect = lower value 0.983
